# Unmarked numbers belong to inactive results.
# Experiments:
# Test in all cases: log2 ratio of Biotin-Ahx-Ub-VS probe labelling (compound/DMSO); higher = less target engagement, active = hit call of the paper (q ≤ 0.05, log2 ratio ≤ -1)
# Conditions in all cases: treatment time: 3 h
# [1] = compound: ClCC(=O)NC1CCCc2ccccc12
# Procedure, shortened: (§1)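 Each value is an average ratio of compound to vehicle, calculated by unpaired t-test. Lysate from HEK293T cells (495 µg per sample) was incubated in triplicate with compound over a concentration range or vehicle for 3 h and then with Biotin-Ahx-Ub-VS (0.5 µM final) for 1 h. Probe-labelled deubiquitinases were captured on NeutrAvidin, digested and run by diaPASEF LC-MS/MS, with Spectronaut label-free quantities normalised to the global median. Ratios are log2, and only proteins with at least two unique peptides were used.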
# [2] = compound: ClCC(=O)N[C@@H]1CCCc2ccccc12
# Procedure, shortened: as §1
# [3] = compound: ClCC(=O)N[C@H]1CCCc2ccccc12
# Procedure, shortened: as §1
# [4] = compound: CCC1N(CCc2sccc12)C(=O)CCl
# Procedure, shortened: (§2)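 Compound at 50 or 200 µM, or DMSO, was applied for 3 h in triplicate to HEK293T lysate (495 µg per sample, Tris/CHAPS/IGEPAL buffer with protease inhibitors), after which Biotin-Ahx-Ub-VS was added at 0.5 µM final for 1 h. The labelled DUBs were pulled down with NeutrAvidin, digested with LysC and trypsin, and run by diaPASEF LC-MS/MS. Ratios are averaged base-two logs of compound over DMSO from median-normalised label-free quantities by unpaired t-test, counting only proteins with at least 2 unique peptides.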
# [5] = compound: CN1c2ccccc2C(CS1(=O)=O)NC(=O)CCl
# Procedure, shortened: as §2
# [6] = compound: Cl.ClCC(=O)N1CCc2ncncc2C1
# Procedure, shortened: as §2
# [7] = compound: Cl.Cn1ncc2C(CCCc12)NC(=O)CCl
# Procedure, shortened: as §2
# [8] = compound: ClCC(=O)NC1CCOc2ccccc12
# Procedure, shortened: as §2
# [9] = compound: CCC1N(CCc2cc(OC)c(Cl)cc12)C(=O)CCl
# Procedure, shortened: as §2
# [10] = compound: CCCC1N(CCc2cc(OC)c(OC)cc12)C(=O)CCl
# Procedure, shortened: as §2
# [11] = compound: CN(Cc1cccc(Br)c1)C(=O)CCl
# Procedure, shortened: as §2
# [12] = compound: CN(Cc1ccccc1)C(=O)CCl
# Procedure, shortened: as §2
# [13] = compound: COc1ccc(CN(C)C(=O)CCl)cc1
# Procedure, shortened: as §2
# [14] = compound: COc1cccc(CN(CCCc2ccccc2)C(=O)CCl)c1
# Procedure, shortened: as §2
# [15] = compound: ClCC(=O)N1CCc2cc(Cl)c(Cl)cc2C1
# Procedure, shortened: as §2
# [16] = compound: ClCC(=O)N1CCc2nc(ncc2C1)-c1ccccc1
# Procedure, shortened: as §2
# [17] = compound: ClCC(=O)N1CCc2nocc2C1
# Procedure, shortened: as §2
# [18] = compound: ClCC(=O)N1CCc2scc(Br)c2C1
# Procedure, shortened: as §2
# [19] = compound: ClCC(=O)NC(C1CCCC1)c1cccs1
# Procedure, shortened: as §2
# UniProt Q70EL2, sequence (Q70EL2 whole entry): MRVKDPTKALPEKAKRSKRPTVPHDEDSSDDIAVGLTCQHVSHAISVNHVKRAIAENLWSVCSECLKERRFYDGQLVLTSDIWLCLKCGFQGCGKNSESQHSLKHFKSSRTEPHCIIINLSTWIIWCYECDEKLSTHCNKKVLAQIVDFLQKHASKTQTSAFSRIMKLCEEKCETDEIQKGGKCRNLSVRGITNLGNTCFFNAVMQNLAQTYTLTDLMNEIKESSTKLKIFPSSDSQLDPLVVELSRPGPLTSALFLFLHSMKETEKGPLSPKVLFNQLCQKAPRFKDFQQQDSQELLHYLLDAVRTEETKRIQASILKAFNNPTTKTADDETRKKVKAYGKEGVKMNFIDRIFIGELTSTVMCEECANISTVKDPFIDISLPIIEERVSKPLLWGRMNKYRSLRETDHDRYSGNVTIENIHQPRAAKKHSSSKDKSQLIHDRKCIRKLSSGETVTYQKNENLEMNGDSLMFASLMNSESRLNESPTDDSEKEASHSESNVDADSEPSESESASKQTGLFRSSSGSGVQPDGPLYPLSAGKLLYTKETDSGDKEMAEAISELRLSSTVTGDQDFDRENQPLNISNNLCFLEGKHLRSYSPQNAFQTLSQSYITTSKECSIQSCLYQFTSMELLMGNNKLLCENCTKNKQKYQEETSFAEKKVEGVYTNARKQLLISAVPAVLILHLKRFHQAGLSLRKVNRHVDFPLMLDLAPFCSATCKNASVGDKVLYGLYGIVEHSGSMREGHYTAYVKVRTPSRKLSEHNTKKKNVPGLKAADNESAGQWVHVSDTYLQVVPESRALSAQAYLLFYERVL
# UniProt Q9Y2K6, sequence (Q9Y2K6 whole entry): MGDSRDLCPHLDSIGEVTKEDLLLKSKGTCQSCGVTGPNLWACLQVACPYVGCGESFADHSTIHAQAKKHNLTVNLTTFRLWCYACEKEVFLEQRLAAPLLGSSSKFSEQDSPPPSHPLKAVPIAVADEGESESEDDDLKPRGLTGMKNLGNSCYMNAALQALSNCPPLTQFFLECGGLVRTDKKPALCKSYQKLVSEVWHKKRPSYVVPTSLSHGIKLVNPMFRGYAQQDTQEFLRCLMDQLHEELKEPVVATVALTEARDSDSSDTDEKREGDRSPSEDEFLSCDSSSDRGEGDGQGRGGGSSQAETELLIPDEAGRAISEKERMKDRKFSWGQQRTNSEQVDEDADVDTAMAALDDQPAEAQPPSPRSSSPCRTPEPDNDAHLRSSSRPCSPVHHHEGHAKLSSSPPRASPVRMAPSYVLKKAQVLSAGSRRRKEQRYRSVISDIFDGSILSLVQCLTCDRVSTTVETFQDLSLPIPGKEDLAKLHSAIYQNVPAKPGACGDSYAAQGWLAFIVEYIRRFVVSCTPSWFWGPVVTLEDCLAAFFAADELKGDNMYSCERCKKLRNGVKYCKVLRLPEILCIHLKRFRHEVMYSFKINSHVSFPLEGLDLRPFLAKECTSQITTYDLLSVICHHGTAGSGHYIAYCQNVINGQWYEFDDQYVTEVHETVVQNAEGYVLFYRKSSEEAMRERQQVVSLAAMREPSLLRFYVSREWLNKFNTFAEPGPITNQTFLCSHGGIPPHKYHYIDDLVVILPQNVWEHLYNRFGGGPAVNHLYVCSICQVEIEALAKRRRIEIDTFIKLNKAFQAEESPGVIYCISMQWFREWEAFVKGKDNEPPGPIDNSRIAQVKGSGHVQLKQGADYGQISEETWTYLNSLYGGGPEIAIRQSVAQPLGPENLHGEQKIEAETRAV
# UniProt Q96K76, sequence (Q96K76 whole entry): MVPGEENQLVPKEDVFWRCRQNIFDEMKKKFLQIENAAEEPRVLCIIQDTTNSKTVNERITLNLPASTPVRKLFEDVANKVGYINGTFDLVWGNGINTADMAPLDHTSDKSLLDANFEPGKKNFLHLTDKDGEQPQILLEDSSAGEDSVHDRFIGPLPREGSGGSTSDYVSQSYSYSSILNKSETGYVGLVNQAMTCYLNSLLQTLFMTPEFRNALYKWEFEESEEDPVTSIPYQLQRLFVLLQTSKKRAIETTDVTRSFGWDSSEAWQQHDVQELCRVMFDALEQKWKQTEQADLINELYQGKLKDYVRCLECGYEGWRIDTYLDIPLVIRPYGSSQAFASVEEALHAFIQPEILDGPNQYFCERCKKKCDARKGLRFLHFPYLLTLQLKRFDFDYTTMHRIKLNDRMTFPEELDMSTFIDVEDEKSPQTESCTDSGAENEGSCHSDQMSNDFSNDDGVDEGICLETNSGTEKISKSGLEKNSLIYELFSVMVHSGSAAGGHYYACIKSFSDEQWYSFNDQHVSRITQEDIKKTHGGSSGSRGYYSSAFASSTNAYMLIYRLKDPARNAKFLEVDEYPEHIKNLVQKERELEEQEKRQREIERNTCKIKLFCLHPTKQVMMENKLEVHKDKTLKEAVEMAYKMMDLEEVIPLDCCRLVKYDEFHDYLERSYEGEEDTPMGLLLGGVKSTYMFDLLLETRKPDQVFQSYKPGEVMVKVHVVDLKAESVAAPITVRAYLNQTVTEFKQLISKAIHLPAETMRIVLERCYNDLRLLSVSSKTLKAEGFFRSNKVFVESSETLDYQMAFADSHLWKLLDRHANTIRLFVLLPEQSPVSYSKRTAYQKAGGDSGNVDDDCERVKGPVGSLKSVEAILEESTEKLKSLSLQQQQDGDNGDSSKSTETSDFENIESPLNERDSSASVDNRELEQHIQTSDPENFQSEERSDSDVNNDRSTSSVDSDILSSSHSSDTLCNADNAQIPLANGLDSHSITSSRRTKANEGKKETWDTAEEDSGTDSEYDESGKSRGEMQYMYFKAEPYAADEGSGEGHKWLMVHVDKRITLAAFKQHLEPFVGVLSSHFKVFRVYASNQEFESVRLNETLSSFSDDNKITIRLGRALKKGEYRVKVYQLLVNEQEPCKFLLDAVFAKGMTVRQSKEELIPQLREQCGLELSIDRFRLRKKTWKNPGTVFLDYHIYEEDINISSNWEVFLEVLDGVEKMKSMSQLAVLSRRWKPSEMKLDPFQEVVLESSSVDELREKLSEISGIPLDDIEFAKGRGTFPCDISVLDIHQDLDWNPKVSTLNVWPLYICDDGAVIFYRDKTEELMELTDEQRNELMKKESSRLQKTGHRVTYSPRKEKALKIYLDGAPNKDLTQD
target,measurement,setting,value
USP47 (UniProt Q96K76),log2 ratio of Biotin-Ahx-Ub-VS probe labelling,[1]; compound concentration: 0.78uM,-0.835
same,log2 ratio of Biotin-Ahx-Ub-VS probe labelling,[1]; compound concentration: 1.56uM,-0.97
same,log2 ratio of Biotin-Ahx-Ub-VS probe labelling,[1]; compound concentration: 3.13uM,-1.96 (active)
same,log2 ratio of Biotin-Ahx-Ub-VS probe labelling,[1]; compound concentration: 6.25uM,-1.31 (active)
same,log2 ratio of Biotin-Ahx-Ub-VS probe labelling,[1]; compound concentration: 12.5uM,-2.62 (active)
same,log2 ratio of Biotin-Ahx-Ub-VS probe labelling,[1]; compound concentration: 25uM,-2.65 (active)
same,log2 ratio of Biotin-Ahx-Ub-VS probe labelling,[1]; compound concentration: 50uM,-1.54 (active)
same,log2 ratio of Biotin-Ahx-Ub-VS probe labelling,[1]; compound concentration: 100uM,-1.65 (active)
same,log2 ratio of Biotin-Ahx-Ub-VS probe labelling,[1]; compound concentration: 200uM,-1.87 (active)
same,log2 ratio of Biotin-Ahx-Ub-VS probe labelling,[2]; compound concentration: 0.78uM,-1.55 (active)
same,log2 ratio of Biotin-Ahx-Ub-VS probe labelling,[2]; compound concentration: 1.56uM,-0.399
same,log2 ratio of Biotin-Ahx-Ub-VS probe labelling,[2]; compound concentration: 3.13uM,-0.592
same,log2 ratio of Biotin-Ahx-Ub-VS probe labelling,[2]; compound concentration: 6.25uM,-0.585
same,log2 ratio of Biotin-Ahx-Ub-VS probe labelling,[2]; compound concentration: 12.5uM,-0.654
same,log2 ratio of Biotin-Ahx-Ub-VS probe labelling,[2]; compound concentration: 25uM,-0.26
same,log2 ratio of Biotin-Ahx-Ub-VS probe labelling,[2]; compound concentration: 50uM,-0.749
same,log2 ratio of Biotin-Ahx-Ub-VS probe labelling,[2]; compound concentration: 100uM,-0.609
same,log2 ratio of Biotin-Ahx-Ub-VS probe labelling,[2]; compound concentration: 200uM,0.134
same,log2 ratio of Biotin-Ahx-Ub-VS probe labelling,[3]; compound concentration: 0.78uM,-0.545
same,log2 ratio of Biotin-Ahx-Ub-VS probe labelling,[3]; compound concentration: 1.56uM,-0.834
same,log2 ratio of Biotin-Ahx-Ub-VS probe labelling,[3]; compound concentration: 3.13uM,-0.514
same,log2 ratio of Biotin-Ahx-Ub-VS probe labelling,[3]; compound concentration: 6.25uM,-1.57 (active)
same,log2 ratio of Biotin-Ahx-Ub-VS probe labelling,[3]; compound concentration: 12.5uM,-0.725
same,log2 ratio of Biotin-Ahx-Ub-VS probe labelling,[3]; compound concentration: 25uM,-0.536
same,log2 ratio of Biotin-Ahx-Ub-VS probe labelling,[3]; compound concentration: 50uM,-0.911
same,log2 ratio of Biotin-Ahx-Ub-VS probe labelling,[3]; compound concentration: 100uM,-1.22 (active)
same,log2 ratio of Biotin-Ahx-Ub-VS probe labelling,[3]; compound concentration: 200uM,-0.929
USP20 (UniProt Q9Y2K6),log2 ratio of Biotin-Ahx-Ub-VS probe labelling,[1]; compound concentration: 0.78uM,-0.154
same,log2 ratio of Biotin-Ahx-Ub-VS probe labelling,[1]; compound concentration: 1.56uM,-0.0255
same,log2 ratio of Biotin-Ahx-Ub-VS probe labelling,[1]; compound concentration: 3.13uM,-0.00841
same,log2 ratio of Biotin-Ahx-Ub-VS probe labelling,[1]; compound concentration: 6.25uM,-0.000882
same,log2 ratio of Biotin-Ahx-Ub-VS probe labelling,[1]; compound concentration: 12.5uM,-0.0255
same,log2 ratio of Biotin-Ahx-Ub-VS probe labelling,[1]; compound concentration: 25uM,0.0283
same,log2 ratio of Biotin-Ahx-Ub-VS probe labelling,[1]; compound concentration: 50uM,0.0248
same,log2 ratio of Biotin-Ahx-Ub-VS probe labelling,[1]; compound concentration: 100uM,-0.235
same,log2 ratio of Biotin-Ahx-Ub-VS probe labelling,[1]; compound concentration: 200uM,-0.41
same,log2 ratio of Biotin-Ahx-Ub-VS probe labelling,[2]; compound concentration: 0.78uM,-0.0803
same,log2 ratio of Biotin-Ahx-Ub-VS probe labelling,[2]; compound concentration: 1.56uM,0.0532
same,log2 ratio of Biotin-Ahx-Ub-VS probe labelling,[2]; compound concentration: 3.13uM,-0.0362
same,log2 ratio of Biotin-Ahx-Ub-VS probe labelling,[2]; compound concentration: 6.25uM,-0.00476
same,log2 ratio of Biotin-Ahx-Ub-VS probe labelling,[2]; compound concentration: 12.5uM,-0.141
same,log2 ratio of Biotin-Ahx-Ub-VS probe labelling,[2]; compound concentration: 25uM,-0.125
same,log2 ratio of Biotin-Ahx-Ub-VS probe labelling,[2]; compound concentration: 50uM,-0.102
same,log2 ratio of Biotin-Ahx-Ub-VS probe labelling,[2]; compound concentration: 100uM,-0.0854
same,log2 ratio of Biotin-Ahx-Ub-VS probe labelling,[2]; compound concentration: 200uM,-0.279
same,log2 ratio of Biotin-Ahx-Ub-VS probe labelling,[3]; compound concentration: 0.78uM,-0.0632
same,log2 ratio of Biotin-Ahx-Ub-VS probe labelling,[3]; compound concentration: 1.56uM,0.0904
same,log2 ratio of Biotin-Ahx-Ub-VS probe labelling,[3]; compound concentration: 3.13uM,-0.0898
same,log2 ratio of Biotin-Ahx-Ub-VS probe labelling,[3]; compound concentration: 6.25uM,0.0566
same,log2 ratio of Biotin-Ahx-Ub-VS probe labelling,[3]; compound concentration: 12.5uM,0.0631
same,log2 ratio of Biotin-Ahx-Ub-VS probe labelling,[3]; compound concentration: 25uM,-0.0313
same,log2 ratio of Biotin-Ahx-Ub-VS probe labelling,[3]; compound concentration: 50uM,0.0027
same,log2 ratio of Biotin-Ahx-Ub-VS probe labelling,[3]; compound concentration: 100uM,-0.13
same,log2 ratio of Biotin-Ahx-Ub-VS probe labelling,[3]; compound concentration: 200uM,-0.329
UniProt Q70EL2,log2 ratio of Biotin-Ahx-Ub-VS probe labelling,[4]; compound concentration: 50uM,-0.13
same,log2 ratio of Biotin-Ahx-Ub-VS probe labelling,[4]; compound concentration: 200uM,-0.934
same,log2 ratio of Biotin-Ahx-Ub-VS probe labelling,[5]; compound concentration: 50uM,-0.103
same,log2 ratio of Biotin-Ahx-Ub-VS probe labelling,[5]; compound concentration: 200uM,-0.476
same,log2 ratio of Biotin-Ahx-Ub-VS probe labelling,[6]; compound concentration: 50uM,0.274
same,log2 ratio of Biotin-Ahx-Ub-VS probe labelling,[6]; compound concentration: 200uM,-0.808
same,log2 ratio of Biotin-Ahx-Ub-VS probe labelling,[7]; compound concentration: 50uM,0.181
same,log2 ratio of Biotin-Ahx-Ub-VS probe labelling,[7]; compound concentration: 200uM,-0.179
same,log2 ratio of Biotin-Ahx-Ub-VS probe labelling,[8]; compound concentration: 50uM,0.189
same,log2 ratio of Biotin-Ahx-Ub-VS probe labelling,[8]; compound concentration: 200uM,-0.754
same,log2 ratio of Biotin-Ahx-Ub-VS probe labelling,[9]; compound concentration: 50uM,-0.48
same,log2 ratio of Biotin-Ahx-Ub-VS probe labelling,[9]; compound concentration: 200uM,-0.823
same,log2 ratio of Biotin-Ahx-Ub-VS probe labelling,[10]; compound concentration: 50uM,-0.354
same,log2 ratio of Biotin-Ahx-Ub-VS probe labelling,[10]; compound concentration: 200uM,-0.47
same,log2 ratio of Biotin-Ahx-Ub-VS probe labelling,[11]; compound concentration: 50uM,-0.228
same,log2 ratio of Biotin-Ahx-Ub-VS probe labelling,[11]; compound concentration: 200uM,-0.814
same,log2 ratio of Biotin-Ahx-Ub-VS probe labelling,[12]; compound concentration: 50uM,-0.191
same,log2 ratio of Biotin-Ahx-Ub-VS probe labelling,[12]; compound concentration: 200uM,-0.88
same,log2 ratio of Biotin-Ahx-Ub-VS probe labelling,[13]; compound concentration: 50uM,-0.338
same,log2 ratio of Biotin-Ahx-Ub-VS probe labelling,[13]; compound concentration: 200uM,-0.647
same,log2 ratio of Biotin-Ahx-Ub-VS probe labelling,[14]; compound concentration: 50uM,-0.512
same,log2 ratio of Biotin-Ahx-Ub-VS probe labelling,[14]; compound concentration: 200uM,-0.481
same,log2 ratio of Biotin-Ahx-Ub-VS probe labelling,[15]; compound concentration: 50uM,-0.569
same,log2 ratio of Biotin-Ahx-Ub-VS probe labelling,[15]; compound concentration: 200uM,-1.27 (active)
same,log2 ratio of Biotin-Ahx-Ub-VS probe labelling,[16]; compound concentration: 50uM,-0.558
same,log2 ratio of Biotin-Ahx-Ub-VS probe labelling,[16]; compound concentration: 200uM,-1.03 (active)
same,log2 ratio of Biotin-Ahx-Ub-VS probe labelling,[17]; compound concentration: 50uM,-0.0582
same,log2 ratio of Biotin-Ahx-Ub-VS probe labelling,[17]; compound concentration: 200uM,-0.311
same,log2 ratio of Biotin-Ahx-Ub-VS probe labelling,[18]; compound concentration: 50uM,-0.413
same,log2 ratio of Biotin-Ahx-Ub-VS probe labelling,[18]; compound concentration: 200uM,-0.868
same,log2 ratio of Biotin-Ahx-Ub-VS probe labelling,[19]; compound concentration: 50uM,0.37
same,log2 ratio of Biotin-Ahx-Ub-VS probe labelling,[19]; compound concentration: 200uM,-0.115

# Source: the supplement of paper PMC11732987, “Enantioselective OTUD7B fragment discovery through chemoproteomics screening and high-throughput optimisation” (Communications Chemistry, 2025)
